# The list is not random: actives were taken first. Their share in the collection is about 7.5%.
# FLuc counter: inhibits or activates purified firefly luciferase, miR-21 counter-screen; P08659; purified FLuc, Km substrates, luminescence inhibition; Potency, µM (top dose mostly 57.5 µM), usual class: inhibitors; 360,000 compounds, 6.9% hits; note: nearly all actives have a fitted effect of over 55% in size
# Target sequence (P08659 whole entry, looked up): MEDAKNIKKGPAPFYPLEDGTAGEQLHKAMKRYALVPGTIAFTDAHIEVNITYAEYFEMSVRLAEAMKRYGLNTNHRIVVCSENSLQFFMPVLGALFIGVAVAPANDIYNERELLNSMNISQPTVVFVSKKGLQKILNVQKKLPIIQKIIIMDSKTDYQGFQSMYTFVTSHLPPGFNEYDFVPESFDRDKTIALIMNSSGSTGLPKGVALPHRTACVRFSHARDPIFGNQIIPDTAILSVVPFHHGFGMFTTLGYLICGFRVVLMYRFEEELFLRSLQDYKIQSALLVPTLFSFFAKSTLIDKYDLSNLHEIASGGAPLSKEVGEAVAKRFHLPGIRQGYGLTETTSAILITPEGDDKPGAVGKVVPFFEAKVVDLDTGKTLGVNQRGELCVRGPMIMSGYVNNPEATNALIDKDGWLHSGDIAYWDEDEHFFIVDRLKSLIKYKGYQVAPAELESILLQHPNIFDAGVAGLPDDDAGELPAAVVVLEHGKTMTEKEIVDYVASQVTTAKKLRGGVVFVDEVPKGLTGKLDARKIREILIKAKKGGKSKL
#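 Purified P. pyralis luciferase, 10 nM final, with Km-level 10 uM D-luciferin and 10 uM ATP in 50 mM Tris acetate pH 7.5, 10 mM Mg acetate, 0.01% Tween-20, 0.05% BSA; 6-point qHTS titration about 60 µM downward; luminescence read.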
# Rab9 prom act: activators of Rab9 promoter. Potency, µM (highest dose often 9.22 µM), most hits filed as activators. 320,000 compounds, 2.8% hits. Huh7 Rab9 promoter-luciferase reporter, luminescence, 24 h; note: nearly all actives have a fitted effect of over 60% in size
#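 Huh7 reporter line, Rab9 promoter upstream of luciferase. Compound exposure 24 h at 37 °C in reduced-serum medium with 10% FBS. Read-out: luminescence.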
# SMN2 splice up: SMN2 splice variant enhancement. 210,000 compounds, 2.8% hits. HEK293 SMN2-luciferase splicing reporter, luminescence, 30-36 h. Potency, µM (top dose mostly 46.1 µM), actives largely listed as activators; note: nearly all actives have a fitted effect of over 55% in size
#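 HEK293 cells carry an SMN2 […]–luciferase reporter in which exon 7 inclusion puts luciferase in frame. Cells were plated 10-12 h before compound addition, then incubated 30-36 h at 37C. ONE-Glo luminescence was read; sodium butyrate at 4.5 mM final served as control.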
# ELG1 genotox: induces genotoxicity in HEK293T cells with luciferase-tagged ELG1; Potency, µM (doses to about 46 µM), actives largely listed as activators; HEK293T ELG1-luciferase reporter, luminescence, 16 h; 330,000 compounds, 1.3% hits; note: nearly all actives have a fitted effect of over 60% in size
#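 Quantitative HTS format in 1536-well plates. HEK293T ELG1-luciferase reporter cells receive test compound and are incubated 16 hr at 37 °C, 5% CO2; ONE-Glo added, 30 min room temperature, then luminescence read.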
# Luc counter: Kinase-Glo luciferase inhibition (counter-screen); Kinase-Glo luciferase, ATP luminescence, 8 min; Potency, µM (titrated, usually from 38.3 µM), hits mostly inhibitors; 200,000 compounds, 0.28% hits; AID 1379; note: nearly all actives have a fitted effect of over 60% in size
#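 Luminescence was the read-out, taken after 8-minute incubation at ambient temperature. Luciferase turned over luciferin with 10 uM ATP in imidazole pH 7.2 buffer containing KCl, MgCl2, Tween 20 and BSA.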
# NPC1 promoter act: NPC1 promoter activation; Huh7 NPC1 promoter luciferase reporter, 24 h; Potency, µM (series often up to 9.22 µM), most hits filed as activators; 320,000 compounds, 2.4% hits; note: nearly all actives have a fitted effect of over 60% in size
#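 Huh7 reporter cells (NPC1 promoter driving luciferase) are dosed with compound for 24 h at 37 °C, 5% CO2; luciferase detection reagent is then added and luminescence measured after 10 min at ambient temperature.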
# Numbers stand for hits; - = inactive; ? = inconclusive; . = no result shown; ! = not active in a repeat; [ ] = dose if it differs, or a comment. Calls come from the whole dose curve; as a rule, active = well fitted curve in the direction sought with a large enough effect; inconclusive = small, poorly fitted or top-dose-only effect, or another doubt; inactive = no such curve, though single readings can be large; an effect the other way counts as inactive or inconclusive.
SMILES,FLuc counter,Rab9 prom act,SMN2 splice up,ELG1 genotox,Luc counter,NPC1 promoter act
N/C(=N\c1nc2ccccc2o1)NC(=O)c1ccccc1Br,12µM,?,.,-,.,?
COc1cccc(NC(=S)N/N=C2/CCCCc3ccccc32)c1,13.5µM,-,28.2µM,-,-,-
COc1ccc(C2(c3ccc(OC)cc3)NC(=O)N(CC(=O)N(C)c3ccccc3)C2=O)cc1,19µM,2.2µM,.,?,.,3.5µM
COCCN(C(=S)Nc1ccccc1OC)C(C)c1cccs1 (stereo not given),-,-,-,-,-,-
O=C(O)CSC(=S)N1CCCC1,-,-,.,-,.,-
Cc1ccc2cccc(NC(=O)c3ccc(-c4ccc(Cl)cc4Cl)o3)c2n1,-,.,-,.,.,.
CSc1ncc(Cl)c(C(=O)Nc2ccc(S(=O)(=O)Nc3nccc(C)n3)cc2)n1,10.7µM!,1.41µM,-,6.51µM,.,1.78µM
COc1ccc(CCNC(=O)C2CCCN(S(=O)(=O)c3ccccc3)C2)cc1 (stereo not given),-,-,.,-,.,-
NS(=O)(=O)c1cccc(NC(=O)CN2C(=O)C(=O)N(Cc3ccccc3)C2=O)c1,.,.,.,-,.,.
Oc1ccc(N2CCN(Cc3cc4c(cc3Br)OCCO4)CC2)cc1,-,-,.,-,.,-
CCOc1cccc(C(=O)Nc2cc(-c3ccc(C)cc3)no2)c1,-,.,-,.,.,.
COc1ccccc1-n1cnnc1SC(C)C(=O)NCC1CCCO1 (stereo not given),-,-,.,-,.,-
COc1ccc(-n2nc(C(=O)NCC(=O)N3CCCC3)c3ccccc3c2=O)cc1,12µM,-,.,-,.,-
CC(=O)Nc1ccc2c(c1)nc(CCNC(=O)c1ccccc1)n2C,-,-,-,-,-,-
O=C(Nc1cccc(C(F)(F)F)c1)c1cc(-c2ccc3c(c2)OCCO3)on1,1.5µM,.,.,.,.,.
O=C(CCCC(=O)OCC(Cl)=C(Cl)Cl)Nc1ccccc1,-,-,-,-,-,-
O=C(OCc1nnc(-c2ccccc2)o1)c1ccc2ccccc2n1,?,-,-,?,-,-
O=S1(=O)C=C(Sc2nnc(-c3ccccc3)o2)c2ccccc21,30µM,-,-,-,-,-
COc1ccccc1CN1C(=O)CN(C2CCCCCC2)C(=O)C1c1ccc(C)cc1 (stereo not given),-,.,.,.,.,.
COc1cc2c(cc1NC(=O)COC(=O)Cn1cnc3ccccc31)oc1ccccc12,19µM,?,-,23.1µM,-,-
COc1ccc(CCNC(=O)c2ccc(Cn3c(SCc4ccccc4)nc4cccnc43)cc2)cc1,-,.,-,.,.,.
Cc1cc(C(=O)NNS(=O)(=O)c2cc(C(=O)O)ccc2Cl)c(C)n1-c1ccccc1,24µM,-,.,-,.,-
CC(/C=C/c1ccc2c(c1)OCO2)=N\NC(=O)c1cccc([N+](=O)[O-])c1,-,-,-,-,-,-
Fc1ccc(-n2[nH]nnc2=S)cc1N1CCCC1,24µM,-,-,-,-,-
O=C(N/N=C/c1ccc(F)cc1)c1ccc(Br)cc1,9.5µM,-,-,-,-,-
SMILES,FLuc counter,Rab9 prom act,SMN2 splice up,ELG1 genotox,Luc counter,NPC1 promoter act
CC(/C=N/NC(=O)C(O)c1ccccc1)=C\c1ccccc1 (stereo not given),13µM,?,-,-,-,?
CC1=NN(c2ccccc2)C(=O)C1N=Nc1ccc(N)cc1 (stereo not given),?,-,-,-,-,-
COCCNC(=O)c1ccc(C)cc1C,-,-,-,-,-,-
CSc1nc2ccc(NC(=O)c3cc4ccccc4o3)cc2s1,1.1µM,2.5µM,.,?,.,1.6µM
Cc1nnc(SCC(=O)Nc2ccc(N(C)C)cc2)[nH]c1=O,-,.,-,.,.,.
Cc1cc(C(=O)NCC(=O)OCC(=O)N(C(C)C)C(C)C)ccc1[N+](=O)[O-],-,-,12.6µM,-,-,-
O=C(c1cc2cc([N+](=O)[O-])ccc2oc1=O)N1CCOCC1,2.4µM,-,.,-,-,-
COc1ccc(C(=O)Nc2ccccc2C(=O)N/N=C/c2ccccn2)cc1OC,0.85µM,-,.,21µM,.,-
CCc1ccc(S(=O)(=O)Nc2cccc(-c3ccc(N4CCC(C)CC4)nn3)c2)s1,1.3µM,.,.,.,.,.
C/C(=N/NC(=O)CN(c1ccccc1)S(=O)(=O)c1ccccc1)c1ccccc1O,-,-,.,-,.,-
CN(C(=O)c1cccc(NC(=O)Cc2cccc([N+](=O)[O-])c2)c1)C1CC1,.,.,.,-,.,.
Cc1c(-c2ncn[nH]2)sc(C#N)c1-c1ccccc1,19µM,-,-,-,-,-
O=C(NC1=NCCS1)c1ccc(N2CCCC2=O)cc1,-,?,?,-,-,-
COc1ccc(C(=O)COc2ccc(C)cc2NC(C)=O)cc1,-,1.26µM,.,?,.,3.55µM
CN(C)C(=O)OCC1COc2ccccc2O1 (stereo not given),-,-,.,-,.,-
Nn1c(-c2ccccc2Cl)nnc1-c1ccccc1Cl,0.953µM,3.98µM,?,?,-,3.55µM
CC1CCCN(Cc2c(O)ccc3c2O/C(=C\c2ccco2)C3=O)C1 (stereo not given),-,-,-,-,-,-
O=C(NC(=S)NNC(=O)c1cc2ccccc2cc1O)c1ccco1,17µM,-,-,-,-,-
O=C(Nc1ncc([N+](=O)[O-])s1)c1ccco1,11µM,1.1µM,.,2.6µM,.,1.6µM
O=C(Nc1cc(Br)ccc1O)c1cc(-c2cccs2)on1,?,?,.,-,.,-
O=C(COc1ccccc1Cl)Nc1cccc(S(=O)(=O)N2CCCC2)c1,19µM,-,.,-,.,-
CC(C)c1ccc(NC(=O)CN2C=NS(=O)(=O)c3ccccc32)cc1,-,.,.,.,.,.
O=C(O)c1ccc(-c2nnc(-c3ccccc3)o2)cc1,5.4µM,?,.,?,.,0.32µM
CCc1ccc(OC(=O)c2cccnc2)cc1,11µM,-,.,-,.,-
CC(=O)c1ccc(Nc2ccc(-c3ccccc3F)nn2)cc1,4.78µM,0.501µM,7.08µM,?,-,0.708µM
SMILES,FLuc counter,Rab9 prom act,SMN2 splice up,ELG1 genotox,Luc counter,NPC1 promoter act
C[C@@H](CNC(N)=O)NC(N)=O,.,.,-[9.22 µM],.,-[7.66 µM],.
Cc1ccnc(NC(=O)CNC(=O)c2ccc(C)s2)c1,?,-,.,?,.,-
COc1ccc(NC(=O)CCCn2c(=O)c3cccn3c3ccccc32)c(OC)c1,0.849µM,.,.,.,.,.
COc1cccc(-c2nc(-c3ccc(NC(=O)c4cccs4)cc3)no2)c1,13.5µM,?,-,-,-,-
Cc1ccc(NC(=O)CSc2cn(CC(=O)N3CCCC3)c3ccccc23)cc1Cl,-,.,.,.,.,.
CC1=C/C(=C(/c2ccc(O)c(C)c2)c2ccccc2S(=O)(=O)O)C=CC1=O,?,-,.,-,.,-
CSC1=NSC2=NC(=O)/C(=C\c3coc4ccccc4c3=O)C(=N)N12,-,-,-,-,-,-
Clc1nssc1=Nc1ccccc1,21µM,-,-,-,-,-
O=C(Oc1ccc(F)cc1)c1ccc2c(=O)n3c(nc2c1)CCC3,12µM,-,.,-,.,-
